Screens: PubChem, several laboratories
Mtb BioA inh – inhibitors of Mycobacterium tuberculosis BioA enzyme. purified M. tuberculosis BioA enzyme, plate reader. inhibition, % at 9.99 µM. 360,000 compounds, 0.096% hits. AID 602481; in the data active = inhibition above about 40%
GDH-TPI counter-1 – inhibits GDH-TPI coupling enzymes, artifact for Mtb FBA screen. GDH-TPI coupled enzyme counterscreen, NADH absorbance. inhibition, % at 4.8 µM. 360,000 compounds, 1.2% hits. AID 588335; in the data active = inhibition above about 30%;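 note: 0% = DMSO wells and 100% = wells lacking the enzyme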
Vc quorum ag – quorum light induction in luxS cqsA deficient V. cholerae; V. cholerae BH1578 lux reporter, luminescence, 6 h; activation, % at 18.7 µM; 350,000 compounds, 0.16% hits; AID 588436; in the data active = activation mostly above about 9.7%, no sharp cut-off
Mtb FBA inh – Mtb fructose-bisphosphate aldolase inhibition. P9WQA3. purified M. tuberculosis FBA, fluorescence read-out. inhibition, % at 1 µM. 360,000 compounds, 2.3% hits;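 note: 0% = vehicle and 100% = reference inhibitor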
Target sequence (P9WQA3 whole entry, looked up): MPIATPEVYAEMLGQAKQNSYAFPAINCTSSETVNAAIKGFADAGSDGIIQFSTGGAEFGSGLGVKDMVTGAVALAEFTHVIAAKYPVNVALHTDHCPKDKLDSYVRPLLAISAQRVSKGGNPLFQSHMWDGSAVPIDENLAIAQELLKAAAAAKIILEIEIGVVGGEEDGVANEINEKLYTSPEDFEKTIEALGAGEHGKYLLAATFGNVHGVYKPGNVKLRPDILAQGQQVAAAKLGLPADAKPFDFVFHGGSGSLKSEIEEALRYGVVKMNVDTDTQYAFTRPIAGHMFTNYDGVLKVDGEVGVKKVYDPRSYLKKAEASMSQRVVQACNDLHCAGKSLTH
Mtb FBA inh conf – confirmation of M. tuberculosis fructose-bisphosphate aldolase inhibitors; shares compounds with Mtb FBA inh; purified M. tuberculosis FBA, fluorescence read-out; inhibition, % at 1 µM; 5,600 compounds, 78% hits;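 note: 0% = vehicle wells and 100% = reference inhibitor wells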
GDH-TPI counter-2 – inhibits GDH-TPI coupling enzymes, flagging Mtb FBA hits; AID 652141; shares compounds with Mtb FBA inh; 5,600 compounds, 81% hits; GDH-TPI coupled enzyme counterscreen, fluorescence; inhibition, % at 1 µM; in the data active = inhibition above about 10%
Numbers without * were called inactive. Shown are actives, neighbours in structure and some others; about 3% of the full set was active somewhere. Cut-off read from the data, not from the text of the source, unless noted: active = inhibition above about 27%; inactive = the rest.

For CCCCC1OC23CCCCC2C(C#N)(C#N)C1(C#N)C(=N)O3 (stereo unspecified) the results were Mtb BioA inh -2.9, GDH-TPI counter-1 -14.8, Vc quorum ag -0.2, Mtb FBA inh 45.1*, Mtb FBA inh conf 64.2* and GDH-TPI counter-2 50.8*.
For CCCc1cc(=O)[nH]c(SCC(=O)Nc2sc3c(c2C#N)CCC(C)C3)n1 (stereo unspecified) the results were Mtb BioA inh 4.1, GDH-TPI counter-1 4.4, Vc quorum ag inactive, Mtb FBA inh 37.4*, Mtb FBA inh conf 98.8* and GDH-TPI counter-2 73.4*.
NC(=O)c1ccccc1N was read as Mtb BioA inh 2.0, GDH-TPI counter-1 6.2, Vc quorum ag -0.5, Mtb FBA inh 86.5*, Mtb FBA inh conf 77.8* and GDH-TPI counter-2 54.2*.
For CC(=O)NN1C(=O)c2ccccc2NC1c1ccoc1 (stereo unspecified) the results were Mtb BioA inh -0.4, GDH-TPI counter-1 -2.9, Vc quorum ag -0.1, Mtb FBA inh 35.0*, Mtb FBA inh conf 38.1* and GDH-TPI counter-2 18.5*.
Screening CSc1nc(-c2ccccc2)c(C#N)c(=O)[nH]1 returned Mtb BioA inh -0.8, GDH-TPI counter-1 3.8, Vc quorum ag inactive and Mtb FBA inh 1.1.
For COc1ccc2c(c1)c1ncn(CCc3ccccc3)c(=O)c1n2C the results were Mtb BioA inh -0.8, GDH-TPI counter-1 16.3, Vc quorum ag 0.4, Mtb FBA inh 105.4*, Mtb FBA inh conf 106.2* and GDH-TPI counter-2 91.4*.
`CN(C)CCNC(=O)c1cc2sc3ccccc3c2s1` gave Mtb BioA inh 0.9, GDH-TPI counter-1 5.4, Vc quorum ag -0.5 and Mtb FBA inh 1.2.
Cn1c(=O)c2cc3ccccc3nc2n(C)c1=O was read as GDH-TPI counter-1 12.9, Vc quorum ag -0.4, Mtb FBA inh 35.8*, Mtb FBA inh conf 59.0* and GDH-TPI counter-2 51.0*.
For N#Cc1nc(COc2ccc(-c3ccccc3)cc2)oc1NCCCN1CCOCC1 the results were Mtb BioA inh 0.9, GDH-TPI counter-1 -10.6, Vc quorum ag -0.1 and Mtb FBA inh -3.5.
O=C1N=C(N2CCCCC2)S/C1=C\c1ccc(Cl)cc1 was read as Mtb BioA inh -1.3, GDH-TPI counter-1 28.4, Vc quorum ag inactive and Mtb FBA inh -0.8.
For Cc1cccc2c1-c1sc(C(=O)Nc3nccs3)cc1CO2 the results were Mtb BioA inh -0.8, GDH-TPI counter-1 2.4, Vc quorum ag -0.3, Mtb FBA inh 42.0*, Mtb FBA inh conf 1.4 and GDH-TPI counter-2 -1.2.
Screening COc1cccc(NC(=O)NNC(=O)COc2ccc3ccccc3c2)c1 returned Mtb BioA inh -1.2, GDH-TPI counter-1 10.5, Vc quorum ag -0.7, Mtb FBA inh 36.6*, Mtb FBA inh conf active and GDH-TPI counter-2 active.
For Cc1ccc(S(=O)(=O)N(C)C[C@@H]2OCCCC[C@H](C)Oc3ccc(NC(=O)c4ccccc4)cc3C(=O)N([C@H](C)CO)C[C@@H]2C)cc1 the results were Mtb BioA inh -3.3.
Screening COc1ccccc1CCN=C(N)NS(=O)(=O)c1ccc(C)cc1 returned GDH-TPI counter-1 4.5, Vc quorum ag -0.3 and Mtb FBA inh -1.0.
`CC(C)C(=O)Nc1nc2cc3c(cc2s1)OCO3` gave Mtb BioA inh -1.4, GDH-TPI counter-1 8.6, Vc quorum ag -0.5 and Mtb FBA inh -3.4.
Screening O=C(Nc1ccccc1SCC1CSc2nc3ccccc3c(=O)n21)c1cccc(Cl)c1 (stereo unspecified) returned Mtb BioA inh 0.5, GDH-TPI counter-1 -0.8, Vc quorum ag inactive, Mtb FBA inh 59.3*, Mtb FBA inh conf 84.6* and GDH-TPI counter-2 78.7*.
Screening NS(=O)(=O)c1ccc(CCNC(=O)CSc2cccs2)cc1 returned Mtb BioA inh -2.3, GDH-TPI counter-1 1.3, Vc quorum ag -0.2, Mtb FBA inh 96.6*, Mtb FBA inh conf 87.4* and GDH-TPI counter-2 56.5*.
COc1ccc(-n2c(N)c(C(=O)NCC3CCCO3)c3nc4ccccc4nc32)c(OC)c1 (stereo unspecified) was read as Mtb BioA inh 1.2, GDH-TPI counter-1 14.8, Vc quorum ag -4.2, Mtb FBA inh 104.2*, Mtb FBA inh conf 73.0* and GDH-TPI counter-2 70.7*.
O=C(N[C@H]1CC[C@H](CCNS(=O)(=O)c2ccccc2)O[C@H]1CO)c1cccnc1 was read as Mtb BioA inh -0.3.
